The supplement of paper PMC4022240
± gives the standard deviation.

Experiments:
Assay in all cases: peptide microarray binding signal (635 nm), min-max normalized on array (fraction of array maximum); higher = stronger binding
Conditions in all cases: peptide region: Unmod H2B variant
[1] = target: T1, HaloTag-ATRX ADD domain (163-292)
T1 chain: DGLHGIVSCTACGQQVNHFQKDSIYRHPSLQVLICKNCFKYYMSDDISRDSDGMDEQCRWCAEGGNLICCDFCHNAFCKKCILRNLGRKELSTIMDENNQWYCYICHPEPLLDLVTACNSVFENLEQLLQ
Method in brief: (§1)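 For each library, binding signal was taken as the triplicate-spot mean intensity and then min-max scaled. Spots of histone 13-mer peptide–cellulose conjugates on nitrocellulose, printed in triplicate with a Cy3 tracer, were probed for 1 h at 4°C with either biotin-labelled HaloTag reader fusions (10 nM to 1 μM) and streptavidin-Alexa Fluor 647 or rabbit histone antibodies (1:10,000 to 1:2,000) and anti-rabbit Alexa 647. Readout at 635 nm came from an Axon GenePix 4000B.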

[2] = target: HaloTag-ING2 PHD (mouse Ing2 200-280)
Method in brief: as §1

[3] = target: anti-H3K4me3 antibody ab8580
Method in brief: as §1

[4] = target: anti-H3K9me3 antibody ab8898
Method in brief: as §1

[5] = binder concentration: 1:2,000 dilution
[6] = binder concentration: 1:10,000 dilution

| Binder | peptide microarray binding signal ([1]; binder concentration: 50 nM) | peptide microarray binding signal ([1]; binder concentration: 500 nM) | peptide microarray binding signal ([2]; binder concentration: 10 nM) | peptide microarray binding signal ([2]; binder concentration: 100 nM) | peptide microarray binding signal [3, 5] | peptide microarray binding signal [3, 6] | peptide microarray binding signal [4, 5] | peptide microarray binding signal [4, 6] |
| --- | --- | --- | --- | --- | --- | --- | --- | --- |
| DIFERIASEASRL [Unmod H2B variant D I F E R I A S E A S R L] | 0.00655 ± 0.00034 | 0.00648 ± 0.00023 | 0.00454 ± 0.00011 | 0.0142 ± 0.0098 | 0.000793 ± 2.2e-05 | 0.00177 ± 2.9e-05 | 0.000453 ± 1.5e-05 | 0.001211 ± 1.2e-05 |
| YNKRSTITSREIQ [Unmod H2B variant Y N K R S T I T S R E I Q] | 0.00837 ± 0.00045 | 0.0253 ± 0.0034 | 0.0181 ± 0.00093 | 0.0337 ± 0.0033 | 0.00293 ± 0.00014 | 0.00382 ± 0.00016 | 0.000936 ± 1.5e-05 | 0.00213 ± 7.9e-05 |
| KTQKKEGKKRKRT [Unmod H2B variant K T Q K K E G K K R K R T] | 0.0089 ± 0.00018 | 0.0148 ± 0.0025 | 0.003163 ± 1.7e-05 | 0.00857 ± 0.0013 | 0.00068 ± 1.9e-05 | 0.0012 ± 1.2e-05 | 0.000287 ± 5.9e-06 | 0.000865 ± 9e-06 |
| GISSKAMGIMNSF [Unmod H2B variant G I S S K A M G I M N S F] | 0.00856 ± 0.00082 | 0.0227 | 0.00913 ± 0.00027 | 0.0416 ± 0.0056 | 0.00215 ± 0.00023 | 0.00348 ± 0.00045 | 0.000695 ± 1.2e-05 | 0.0011 ± 1.1e-05 |
| AMGIMNSFVNDIF [Unmod H2B variant A M G I M N S F V N D I F] | 0.0068 ± 0.00037 | 0.0162 ± 0.0016 | 0.0083 ± 0.00011 | 0.0126 ± 0.00023 | 0.00362 ± 0.00022 | 0.00548 ± 0.00033 | 0.00285 ± 0.0002 | 0.00311 ± 5.3e-05 |
| KRSRKESYSIYVY [Unmod H2B variant K R S R K E S Y S I Y V Y] | 0.00561 ± 0.00019 | 0.0029 ± 0.00042 | 0.00179 ± 4.2e-05 | 0.000496 ± 9.7e-06 | 0.00051 ± 7.5e-05 | 0.000685 ± 1.5e-05 | 0.000227 ± 4.1e-06 | 0.000634 ± 1.2e-05 |
| IAGEASRLAHYNK [Unmod H2B variant I A G E A S R L A H Y N K] | 0.0147 ± 0.00017 | 0.0384 ± 0.0025 | 0.0361 ± 0.0036 | 0.0742 ± 0.0014 | 0.00521 ± 0.00045 | 0.00633 ± 0.00022 | 0.00217 ± 5.9e-05 | 0.00259 ± 4.6e-05 |
| NSFVTDIFERIAS [Unmod H2B variant N S F V T D I F E R I A S] | 0.00646 ± 0.0003 | 0.0141 ± 0.00044 | 0.00483 ± 0.00011 | 0.00815 ± 0.00095 | 0.00238 ± 0.00045 | 0.00308 ± 0.00038 | 0.000936 ± 2e-05 | 0.00208 ± 9.6e-05 |
| GISSKAMSIMNSF [Unmod H2B variant G I S S K A M S I M N S F] | 0.0103 ± 0.00033 | 0.0293 ± 0.0012 | 0.011 ± 0.0025 | 0.0429 ± 0.016 | 0.00194 ± 0.00057 | 0.00228 ± 0.00014 | 0.000936 ± 5e-05 | 0.00144 ± 2.8e-05 |
| KAQKKDGKKRKRS [Unmod H2B variant K A Q K K D G K K R K R S] | 0.0176 ± 0.012 | 0.00876 ± 0.00031 | 0.00275 | 0.00461 ± 0.00031 | 0.000415 ± 4.2e-06 | 0.00103 ± 2.1e-05 | 0.000227 | 0.000692 ± 7.3e-06 |
| KVLKQVHPDTGIS [Unmod H2B variant K V L K Q V H P D T G I S] | 0.00552 ± 0.00019 | 0.00971 ± 0.0005 | 0.00531 ± 0.00011 | 0.0101 ± 0.00011 | 0.000755 ± 1.8e-05 | 0.001655 ± 1.6e-05 | 0.000483 ± 2.8e-05 | 0.00346 ± 0.0011 |
| KRTRKESYSIYIY [Unmod H2B variant K R T R K E S Y S I Y I Y] | 0.015 ± 0.0008 | 0.0228 ± 0.0011 | 0.00716 ± 0.00018 | 0.0159 ± 0.0033 | 0.000529 ± 1.4e-05 | 0.0016 ± 5.3e-05 | 0.000468 ± 1.2e-05 | 0.0011 ± 1.1e-05 |
| YSKRSTISSREIQ [Unmod H2B variant Y S K R S T I S S R E I Q] | 0.01006 ± 2.8e-05 | 0.0303 ± 0.0022 | 0.0109 ± 0.00062 | 0.0429 ± 0.0047 | 0.00225 ± 0.00019 | 0.00211 ± 6.7e-05 | 0.00103 ± 2.2e-05 | 0.0015 ± 2.5e-05 |
| NSFVNDIFERIAG [Unmod H2B variant N S F V N D I F E R I A G] | 0.00721 ± 0.00059 | 0.00671 ± 0.00013 | 0.00364 ± 0.00012 | 0.003827 ± 3.3e-05 | 0.00198 ± 0.00015 | 0.002339 ± 2.1e-05 | 0.00074 ± 6.4e-06 | 0.001614 ± 1.6e-05 |
| DIFERIAGEASRL [Unmod H2B variant D I F E R I A G E A S R L] | 0.0112 ± 0.00018 | 0.0406 ± 0.0012 | 0.013 ± 0.00037 | 0.0336 ± 0.00077 | 0.00406 ± 0.00012 | 0.00548 ± 0.00027 | 0.00234 ± 0.00013 | 0.003113 ± 2.6e-05 |
| VHPDTGISSKAMG [Unmod H2B variant V H P D T G I S S K A M G] | 0.009373 ± 4.6e-05 | 0.0173 ± 0.0018 | 0.0154 ± 0.0017 | 0.0346 ± 0.0034 | 0.00563 ± 0.0004 | 0.00964 ± 0.0005 | 0.00272 ± 6.5e-05 | 0.00283 ± 4.9e-05 |
| AMSIMNSFVTDIF [Unmod H2B variant A M S I M N S F V T D I F] | 0.0108 ± 0.0002 | 0.0253 ± 0.001 | 0.01188 ± 7.7e-05 | 0.0239 ± 0.0025 | 0.00882 ± 0.0011 | 0.0132 ± 0.00021 | 0.00523 ± 0.00065 | 0.00571 ± 0.00035 |
| EGKKRKRTRKESY [Unmod H2B variant E G K K R K R T R K E S Y] | 0.00661 ± 0.00023 | 0.0101 ± 0.00031 | 0.00251 ± 0.00012 | 0.00326 ± 0.0001 | 0.000378 ± 3.9e-06 | 0.000913 ± 1.6e-05 | 0.000302 ± 1.5e-05 | 0.000404 ± 4.4e-06 |
| DGKKRKRSRKESY [Unmod H2B variant D G K K R K R S R K E S Y] | 0.00834 ± 0.00013 | 0.00714 ± 0.00021 | 0.00221 ± 3.8e-05 | 0.00454 ± 0.00011 | 0.000623 ± 2e-05 | 0.000628 ± 6.7e-06 | 0.000151 ± 1.6e-06 | 0.000461 |
| APKKGSKKAITKA [Unmod H2B variant A P K K G S K K A I T K A] | 0.00592 ± 0.00021 | 0.00971 ± 0.00064 | 0.00239 ± 4.7e-05 | 0.00248 ± 6.3e-05 | 0.000264 ± 2.8e-06 | 0.00114 ± 3e-05 | 0.000302 ± 3.1e-06 | 0.000634 ± 1.2e-05 |
